These entries were drawn from the full list.
aSyn UTR act: Activators working through SNCA 5'UTR binding (MLPCN) | AID 1814 | activity score, % (tested at 7.5 µM), hits read low | alpha-synuclein 5'UTR reporter, activators screen | hit rate 7.1% among 300,000; in the data active = activity score below about -60%
Each line names hits and unclear results; the compound was inactive in the other large screens.

CC12CC[C@H]3[C@@H](CCC4(O)C[C@H](O)CCC34/C=N/NC(=O)c3ccccc3[N+](=O)[O-])C1(O)CCC2C1=CC(=O)OC1 (stereo not given in full)	none
Cc1ccc2nc3c(cc2c1)CC1(C(=O)N(C)C(=O)N(C)C1=O)C1CCCCN31 (stereo not given)	aSyn UTR act -106
C=C1C(=O)O[C@@H]2C[C@@H](C)[C@@H]3C=CC(=O)[C@@]3(C)[C@@H](OC(=O)CC(=O)O[C@H]3[C@@H]4C(=C)C(=O)O[C@@H]4C[C@@H](C)[C@@H]4C=CC(=O)[C@]43C)[C@H]12	none
O=C(Nc1ccccc1)c1cccn(Cc2ccccc2)c1=O	aSyn UTR act -96
CN1C(=O)C(=Cc2ccc(OCCN(C)c3ccccn3)cc2)C(=O)N(C)C1=O	aSyn UTR act -82
Cc1ccc2nc3c(cc2c1)CC1(C(=O)N(C)C(=O)N(C)C1=O)C1COCCN31 (stereo not given)	aSyn UTR act -63
C=C1[C@@H](C)[C@H]2[C@H](Cc3ccccc3)NC(=O)[C@]23OC(=O)/C=C/[C@H](O)CCC[C@@H](C)C/C=C/[C@H]3[C@@H]1O	none
CC/C(=N\N1CCCCC1)c1c(O)[nH]c(=O)[nH]c1=O	none
O=C1NC(=O)C(CCc2ccncc2)(Cc2cccc(Cl)c2Cl)C(=O)N1c1ccc(Br)cc1 (stereo not given)	none
C=CCN=C(SCC(=O)c1ccc(Cl)cc1)c1c(O)n(C)c(=O)n(C)c1=O	aSyn UTR act -71
NC(N)=N/N=C/c1ccc(N(c2ccccc2)c2ccccc2)cc1	none
CC(C)(C)c1ccc(C(=O)C2CCCN(Cc3ccon3)C2)cc1 (stereo not given)	aSyn UTR act -124
O=C(c1ccc2c(c1)ncn2C1CCCCC1)N1CCC2(CC1)OCCO2	aSyn UTR act -171
CN1C(=O)/C(=C/c2ccc(N3CCCCCC3)o2)C(=O)NC1=S	aSyn UTR act -186
COc1cc(C=C2C(=O)NC(=O)NC2=O)ccc1OS(=O)(=O)c1ccccc1[N+](=O)[O-]	aSyn UTR act -96
COc1ccc(NC2=NC(C)(C)CS2)cc1	aSyn UTR act -140
C#CCOc1cc(C2C3=C(COC3=O)Nc3cc4c(cc32)OCO4)ccc1OC (stereo not given)	none
NC(=O)c1cn(C2OC(CO)C(O)C2O)c2ncnc(N)c12 (stereo not given)	none
COc1ccc(P2(=O)Nc3ccccc3N2)cc1	aSyn UTR act -139
COc1ccc(/C=C/C2=CCN(C)CC2)cc1	aSyn UTR act -79
CC1(C)CN=C(NCc2ccccc2Cl)S1	aSyn UTR act -92
CC1(C)C[C@H]2C=C(C=O)[C@]3(C=O)C[C@]3(C)[C@H]2C1	none
FC(F)(F)c1ccc(NC2=NCCCS2)cc1	aSyn UTR act -69
Cc1ccc2cc(C=C(C#N)C#N)c(Cl)nc2c1	aSyn UTR act -79
O=C1NC(=O)N(Cc2ccco2)C(=O)/C1=C/C=C/c1ccco1	aSyn UTR act -288
O=C(c1cc(-c2ccccc2)on1)N1CCC2(CC1)OCCO2	aSyn UTR act -113
C=C1C(=O)O[C@H]2C[C@@H](C)[C@@H]3C=CC(=O)[C@@]3(C)C[C@H]12	aSyn UTR act -151
C=C1C(=O)O[C@@H]2C[C@@H](C)[C@@H]3C4OC4C(=O)[C@@]3(C)[C@@H](O)[C@H]12 (stereo not given in full)	aSyn UTR act -221
C=C(C=O)C[C@@H]1C[C@H](O)C2OC3C[C@]4(C)OC5/C=C\CC6OC7C(CC=CCC6OC5CCCC4OC3CC2O1)OC1CC2OC3CC(=O)OC3C[C@@H](C)C[C@@]2(C)OC1C[C@@H]7C (stereo not given in full)	none
CCC(C)/C=C(C)/C=C/C1=CC2=C(Cl)C(=O)C(C)(OC(C)=O)C(=O)C2=CO1 (stereo not given)	aSyn UTR act -96
CCOC(=O)c1cc2c(cn1)[nH]c1ccccc12	aSyn UTR act -142
O=C1NC(=O)N(Cc2ccccc2)C(=O)/C1=C\C=C\c1ccco1	aSyn UTR act -222
Cc1cc([N+](=O)[O-])c2ccccc2[n+]1[O-]	none
CC(C)[C@]12O[C@H]1[C@@H]1O[C@]13[C@]1(O[C@H]1C[C@H]1C4=C(CC[C@@]13C)C(=O)OC4)[C@@H]2O	none
Cc1ccc2nc(N3CCN(C)CC3)[nH]c2c1	aSyn UTR act -96
CNc1ccc2oc(C[C@H]3O[C@@]4(CC[C@H]3C)O[C@H]([C@H](C)C(=O)c3ccc[nH]3)[C@H](C)C[C@H]4C)nc2c1C(=O)O	none
COc1cc2c(c(OC)c1OC)-c1ccc(O)c(=O)cc1C(NC(C)=O)CC2 (stereo not given)	none
CN1C(=O)C(=Cc2ccc(N3CCOCC3)o2)C(=O)N(C)C1=S	aSyn UTR act -65
CNC(=O)Oc1ccc(-c2cn3cc(C)ccc3n2)cc1	none
O=c1[nH]c(=S)n(C2CC2)c(O)c1C=Nc1ccc2c(c1)OCO2	aSyn UTR act -141
CC(C)(C)c1ccc(C(=O)C2CCCN(C3CCC3)C2)cc1 (stereo not given)	aSyn UTR act -72
Cc1nc2cc(-c3ccccc3)nn2c(C)c1CCC(=O)N1CCC2(CC1)OCCO2	none
CN1CCN(c2ccc3c(c2)S(=O)(=O)c2ccccc2C3=O)CC1	aSyn UTR act -112
COC(=O)C(O)(c1ccc(NC(=S)NC(=O)c2ccccc2)cc1)C(F)(F)F (stereo not given)	aSyn UTR act -80
CN(C)c1ccc(C(=O)c2ccc(N(C)C)cc2)cc1	aSyn UTR act -108
CN1C(=O)/C(=C\c2ccc(N3CCCCC3)o2)C(=O)NC1=S	aSyn UTR act -162
Nc1c2c(nc3sc4c(c13)CCCC4)CCCC2	aSyn UTR act -118
O=C(Nc1ccc(Cl)c(Cl)c1)c1ccco1	aSyn UTR act -170
COC(=O)C1CN(C#N)N(c2ccc(Cl)cc2)C12c1ccccc1-c1ccccc12 (stereo not given)	none
CN1CCN(c2ccc([N+](=O)[O-])c3no[n+]([O-])c23)CC1	none
Nc1c2c(nc3sc4c(c13)CCCC4)CCCCC2	aSyn UTR act -170
CCCCCCCSc1cc(OC)c(CCN(C)C)cc1OC	none
Cc1ccc(-c2nc(N(C)C3CCN(C)CC3)c3ccccc3n2)cc1	aSyn UTR act -93
O=c1c2ccccc2[nH]c(=S)n1-c1ccc2c(c1)OCCO2	aSyn UTR act -105
CNC(=O)Oc1cccc(-c2cn3cc(Cl)ccc3n2)c1	none
CCCCc1nc2ccccc2c(=O)n1-c1ccccc1[N+](=O)[O-]	aSyn UTR act -73
CCn1c(C)c(C(=O)Nc2ccc(OC)cc2)c2cc(OC)ccc21	aSyn UTR act -86
CN(C)C(=O)On1c(-c2ccccc2)nc2ccc(Cl)cc21	aSyn UTR act -71
C=CCN1C(=O)NC(=O)/C(=C/C=C/c2ccccc2)C1=O	aSyn UTR act -69
Nc1ccccc1C(=O)OCC(=O)c1ccc2c(c1)OCCO2	aSyn UTR act -64
Nc1ccc2c(c1)oc1ccccc12	aSyn UTR act -113
CC1CCC(C(C)C)C(OC(=O)Cn2c(COc3ccccc3)[n+](C)c3ccccc32)C1 (stereo not given)	none
Cc1ccc(C[n+]2c(-c3ccc(C)cc3)cc(-c3ccc(C)cc3)cc2-c2ccc(C)cc2)cc1	none
CCOC(=O)C(O)(c1ccc(NC(=O)NC2CCCCC2)cc1)C(F)(F)F (stereo not given)	aSyn UTR act -83
c1ccc(-c2nc(N3CCOCC3)s[n+]2-c2ccccc2)cc1	aSyn UTR act -75
C=CCN1C(=O)NC(=O)/C(=C/c2ccc(OC)c(COc3ccc(NC(C)=O)cc3)c2)C1=O	aSyn UTR act -64
COc1ccccc1CN1CCCC(C(=O)c2ccccc2SC)C1 (stereo not given)	none
